Nrf2 ARE act – activates Nrf2 signaling. AREc32 ARE-luciferase reporter (MCF7-derived line), luminescence, 24 h. Potency, µM (series often up to 46.1 µM), for inactives: at the top dose activation, hits mostly activators. hit rate 0.31% among 410,000. AID 624171; further: potency means the concentration at half of the fitted maximal effect; % of control where 0% means no effect; nearly all actives have a fitted effect of over 65% in size
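AREc32 cells carrying an ARE-driven firefly luciferase, 1000 cells/well in OPTI-MEM with 5% FBS, dosed after overnight attachment and incubated 24 hr at 37 deg C. Steady-Glo luminescence read after 30 min at RT.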
Nrf2 block – Nrf2 pathway inhibition; A549 ARE-Fluc reporter, luciferase luminescence, 18-24 h; Potency, µM (titrated, usually from 46 µM), for inactives: top-dose activity change, negative = inhibition, most hits filed as inhibitors; hit rate 2.1% among 360,000; AID 504444; further: potency means the concentration at half of the fitted maximal effect; on the % scale 0 is the no-effect control and ±100 the full control effect; nearly all actives have a fitted effect of over 60% in size
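A549 ARE_Fluc cells (5000/well, 5% FBS OPTI-MEM) pre-incubated 2 h, then treated with compounds 18-24 h at 37C/5% CO2 in concentration-response. CellTiter-Fluor viability read first; BugLite luciferase luminescence after 15 min at room temperature gives Nrf2 activity.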
LDHA block – LDHA (human) enzyme inhibition. P00338. purified LDHA, NADH/diaphorase-resazurin fluorescence; hits give low values. hit rate 0.15% among 480,000. activity change, % (values are at about 110 or 230 µM); in the data active means activity change below about -30%; inconclusive means mostly about -25% to -30%;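 further: plate controls were DMSO wells for no effect and wells without enzyme for full effect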
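Enzyme activity of human lactate dehydrogenase 5 (2 nM; 0.06 mM NADH, 0.2 mM pyruvate, 5 min, RT) is measured via a resazurin/diaphorase fluorescence readout of residual NADH.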
ALOX12 inh – inhibitors of human 12S-lipoxygenase ALOX12; P18054; Potency, µM (top dose mostly 108 µM), inactives show at the highest dose activity change, negative = inhibition, hits mostly inhibitors; purified 12hLO, xylenol orange hydroperoxide absorbance; hit rate 1.1% among 580,000; further: potency means the concentration at half of the fitted maximal effect; on the % scale 0 is the no-effect control and ±100 the full control effect
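Hydroperoxide product was detected by ferrous iron/xylenol orange as the 573 to 405 nm absorbance ratio. Arachidonic acid at 40 uM (final) was turned over for 30 min at room temperature by 150 nM human 12hLO, pH 7.0 Hepes buffer, after 15 min compound preincubation.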
A549 tox-1 – kills or reduces viability of A549 cells in Nrf2 counter-screen | A549 ARE-Fluc cells, CellTiter-Fluor viability, 18-24 h | Potency, µM (titrated, usually from 46 µM), for the others: at the highest dose activity change, negative = cytotoxicity, hits mostly inhibitors | hit rate 0.16% among 390,000; further: potency means the concentration at half of the fitted maximal effect; on the % scale 0 is the no-effect control and ±100 the full control effect
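Cytotoxicity counterscreen: CellTiter-Fluor fluorescence was measured in A549 ARE_Fluc cells after 18-24 h of compound exposure in a concentration series. The subsequent BugLite luminescent read reports ARE-luciferase activity.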
ERG-DNA inh – blocks human ERG Ets domain binding to DNA; P11308; fluorescence polarization, His-ERG Ets domain / labelled DNA; Potency, µM (series often up to 76.9 µM), without a hit: top-dose FP activity, negative = inhibition, usual class: inhibitors; hit rate 0.028% among 370,000; AID 624246; active means well fitted inhibition curve with a large enough effect in the polarisation, with a control signal flat; inconclusive means small, poorly fitted or top-dose-only effect, or effect the other way, or a change in a side signal; inactive means no such curve, though single readings can be large or run the other way; the % refers to the polarisation;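 further: polarization taken with two DNA probes labelled with fluorescein and Texas red; potency means the concentration at half of the fitted maximal effect; % of control where 0% means no effect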
Target sequence (P11308 whole entry, looked up, the tested form may be a part): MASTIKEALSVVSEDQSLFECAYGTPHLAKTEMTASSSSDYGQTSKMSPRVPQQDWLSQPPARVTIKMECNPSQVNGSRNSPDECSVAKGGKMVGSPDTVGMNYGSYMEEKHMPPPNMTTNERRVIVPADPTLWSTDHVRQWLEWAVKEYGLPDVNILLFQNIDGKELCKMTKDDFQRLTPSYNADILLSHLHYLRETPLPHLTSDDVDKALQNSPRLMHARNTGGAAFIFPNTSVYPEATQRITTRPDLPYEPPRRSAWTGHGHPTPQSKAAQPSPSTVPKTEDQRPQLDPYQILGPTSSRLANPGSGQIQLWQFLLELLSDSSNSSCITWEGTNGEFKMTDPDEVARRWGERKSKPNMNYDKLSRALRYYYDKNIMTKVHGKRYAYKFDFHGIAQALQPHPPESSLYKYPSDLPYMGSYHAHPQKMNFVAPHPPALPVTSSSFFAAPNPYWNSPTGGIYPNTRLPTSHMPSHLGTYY
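His-tagged ERG Ets domain (1 uM in the protein solution; 300mM KCl, 50mM Tris-HCl, 1mM EDTA, 1mM DTT, pH 7.5) received compound, then a probe mix of 5 nM fluorescein-DNA and 100nM Texas-615-DNA. Fluorescence polarization was read for both dyes.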
FLuc enzyme inh – counter-screen for Nrf2 inhibitors: firefly luciferase enzyme inhibition; shares compounds with Nrf2 block; purified firefly luciferase, luminescence inhibition; Potency, µM (top dose mostly 57.5 µM), for the others: top-dose activity change, negative = inhibition, most hits filed as inhibitors; hit rate 4% among 1,400; AID 720522; further: potency means the concentration at half of the fitted maximal effect; on the % scale 0 is the no-effect control and ±100 the full control effect; nearly all actives have a fitted effect of over 65% in size
A549 tox-2 – A549 cytotoxicity, Nrf2 inhibitor counterscreen | shares compounds with Nrf2 block | A549 ARE-Fluc cells, cytotoxicity counterscreen | Potency, µM (top dose mostly 46.1 µM), without a hit: at the highest dose activity change, negative = cytotoxicity, hits mostly inhibitors | hit rate 2% among 1,400;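 further: potency means the concentration at half of the fitted maximal effect; cells exposed to compounds for 18 to 24 hours; on the % scale 0 is the no-effect control and ±100 the full control effect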
Nrf2 ARE inh – Nrf2 inhibition confirmed, A549 ARE-luciferase; shares compounds with Nrf2 block; hit rate 74% among 1,400; Potency, µM (top dose mostly 46.1 µM), for the others: at the highest dose activity change, negative = inhibition, most hits filed as inhibitors; A549 ARE-firefly luciferase reporter, luminescence; further: potency means the concentration at half of the fitted maximal effect; on the % scale 0 is the no-effect control and ±100 the full control effect; nearly all actives have a fitted effect of over 65% in size
* hit, by the source's call; ? = inconclusive; / = not tested or not shown; [ ] = dose if it differs, or a comment. A selection: hits, their analogues and other compounds. The true share with any hit is near 2.7%. Unless noted, the call rests on the fitted dose curve; in most records, active means well fitted curve in the direction sought with a large enough effect; inconclusive means small, poorly fitted or top-dose-only effect, or another doubt; inactive means no such curve, though single readings can be large; an effect the other way counts as inactive or inconclusive.

SMILES	Nrf2 ARE act	Nrf2 block	LDHA block	ALOX12 inh	A549 tox-1	ERG-DNA inh	FLuc enzyme inh	A549 tox-2	Nrf2 ARE inh
Fc1ccc(-c2csc(Nc3ccccn3)n2)c(F)c1	?	?	-1.5	-59.5%	?	5.6%	/	/	/
COc1ccc(CC(=O)Nc2ccc3c(C)cc(=O)oc3c2)cc1OC	0.5%	?	-7.1	9.0%	-5.5%	-2.2%	/	/	/
CC(=O)c1ccc(N2CCN(S(=O)(=O)c3ccc4c(c3)CC(C)N4C(=O)C3CC3)CC2)cc1 (configuration not stated)	-0.8%	5.8µM*	-2.8	0.0%	-17.0%	-0.5%	-0.2%	-15.0%	3.66µM*
O=S(=O)(c1ccc2c(c1)OCCO2)N1CCC(c2nc3ccccc3s2)CC1	-0.3%	3.26µM*	-4.7	1.7%	-0.3%[1.84 µM]	-9.9%	-1.4%	-6.5%	-47.9%
O=C(Nc1nc(-c2ccccn2)cs1)c1cc(Cl)ccc1[N+](=O)[O-]	?	4.11µM*	-0.7	?	?	-5.4%	15.1µM*	-27.0%	1.84µM*
NS(=O)(=O)c1ccc(Oc2ccc(S(N)(=O)=O)cc2)cc1	-0.2%	-9.1%	0.9	3.0%	-9.9%	2.6%	/	/	/
O=c1cc(N2CCN(c3cccc(Cl)c3)CC2)[nH]c(=O)n1C1CCCCC1	-1.0%	?	-1.6	17.2%	?	-3.8%	-1.1%	?	/
CC(C)(C)NC(=O)C(c1ccncc1)N(CC1CCCO1)C(=O)Cn1nnc(-c2ccc(F)cc2)n1 (configuration not stated)	-0.6%	-0.6%	-7.6	-2.4%	1.3%	-6.5%	/	/	/
Cc1ccc(N2C(=O)CCS2(=O)=O)cc1S(=O)(=O)NC1CCCC1	/	/	-17.6	-17.7%	/	/	/	/	/
Cc1ccc(-c2noc(C3CCN(S(=O)(=O)c4ccc5c(c4)OCCO5)CC3)n2)o1	1.5%	6.51µM*	-7.4	-4.5%	-11.2%	-6.0%	-16.2%	-13.2%	11.6µM*
CS(=O)(=O)Cc1cccc(C(=O)NC(Cc2ccccc2)c2ccccc2)c1 (configuration not stated)	/	/	0.2	?	/	/	/	/	/
CCOC(=O)C(C(=O)OCC)C(C)(C)/C(C)=N\Nc1ccc([N+](=O)[O-])cc1[N+](=O)[O-]	7.4%	?	6.4	4.3%	?	10.8%	/	/	/
Cc1cccc(CCNC(=O)c2cc3c(s2)-c2c(C)cccc2OC3)c1	2.2%	?	-2.1	0.5%	7.5%	-0.8%	/	/	/
N#Cc1nc(N2CCCCC2)nc(N2CCCCC2)n1	/	2.06µM*	0.4	/	-3.5%	/	-13.4%	-23.3%	5.17µM*
O=C(Nc1nc(-c2cccs2)cs1)c1ccc(S(=O)(=O)N2CCCC2)cc1	24.0%	9.2µM*	-6.1	7.0%	?	-1.9%	-18.9%	-19.0%	?
Cc1ccc(-c2c[n+]3c(n2-c2ccccc2)SCC3)cc1	-1.2%	2.31µM*	-12.7	-0.1%	-15.8%	2.6%	0.0%	-3.8%	10.3µM*
CCNc1nc(C#N)nc(N2CCCCC2)n1	/	4.61µM*	-0.9	/	-10.0%	/	-9.6%	-23.4%	7.31µM*

Source: PubChem (National Center for Advancing Translational Sciences (NCATS))
